Inconclusive results are not listed. The source made the active and inactive calls. Unless noted, calls come from the whole dose curve; as a rule, active = well fitted curve in the direction sought with a large enough effect; inconclusive = small, poorly fitted or top-dose-only effect, or another doubt; inactive = no such curve, though single readings can be large; an effect the other way counts as inactive or inconclusive. Some results are limits rather than exact numbers.

This note sets out measurements from PubChem BioAssay (NCATS).

Experiment [1] deals with Lysosomal acid glucosylceramidase (Homo sapiens) (UniProt P04062). Kind of experiment: Glucocerebrosidase-p2 (AID 348; in the data active = potency below about 10 µM; note: potency is the fitted concentration of half-maximal effect). Conditions: purified GBA, blue fluorogenic substrate, 40 min. Summed up: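 Normal human glucocerebrosidase (0.2 nM) with blue fluorogenic substrate (80 uM final) in citrate/phosphate pH 5.9 with 10mM sodium taurocholate, 0.01% tween-20; 40 min RT, NaOH/glycine stop; fluorescence Ex 365/Em 440; AC50 from a titration from 0.6 nM upwards.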

Experiment [2] can be described thus: AP1 Signaling Pathway (AID 357; active = well fitted curve in either direction with a large enough effect, not every such curve was filed as active;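 note: ME-180 reporter cells stimulated with EGF at its EC50 level; % is set by controls: 0 for no effect and ±100 for the full control effect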). Conditions: ME-180 AP-1-bla reporter, EGF-induced, beta-lactamase ratio, 5 h; at 7.69 µM (top of the series) unless noted. A digest of the protocol: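 In this screen, ME-180 cells in Opti-MEM with 0.5% dialyzed FBS received EC50 EGF and compound titrations for 5 h. AP-1 reporter beta-lactamase was detected via CCF4 ratio, giving AC50 for positive and negative modulators.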

Experiment [3] deals with Cytochrome P450 1A2 (Homo sapiens) (UniProt P05177). Kind of experiment: p450-cyp1a2 (AID 410; calls by dose curve; note: potency is the fitted concentration of half-maximal effect). Summed up: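 20nM CYP1A2, 100uM Luciferin-ME (=Km), 100mM KPO4; cpd 10 min RT; +NADPH regen, 60 min RT; stop/detect 20 min; luminescence. Normalized to furafylline 57 uM = full inhibition.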
Experiment [4] can be described thus: NFAT Signaling Pathway (AID 444; active = well fitted curve in either direction with a large enough effect, not every such curve was filed as active;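 note: carbachol stimulus at about its EC50 of 1 µM final; % is set by controls: 0 for no effect and ±100 for the full control effect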). Conditions: Jurkat NFAT-bla M1, carbachol, beta-lactamase ratio, 5 h; at 7.69 µM (top of the series) unless noted. A digest of the protocol:
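Read-out: CCF4 FRET ratio (460 nm/530 nm) after 1 h RT dye loading, used for %activity and AC50 from titration series. Cells: Jurkat NFAT-β-lactamase/M1 line, treated with compound plus 1 uM carbachol for 5 h, 37 °C.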

The nature of experiment [5]: Stat Signaling Pathway (AID 446; active = well fitted curve in either direction with a large enough effect, not every such curve was filed as active;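 note: ME-180 cervical cancer cells given 40 pM IL-6 alongside compound; SIE-controlled beta-lactamase reporter measured as 460/530 nm FRET emission ratio; % is set by controls: 0 for no effect and ±100 for the full control effect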). Conditions: ME-180 (cervical carcinoma) SIE beta-lactamase reporter, IL-6 stimulated, 5 h; at 7.69 µM (top of the series) unless noted. Summed up:
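FRET read-out (405 nm excitation, 460/530 nm emission) of a beta-lactamase reporter under a STAT-inducible element in ME-180 cervical carcinoma cells. Cells with compound receive 40 pM IL-6 for 5 h. Values are normalised to AC90 stimulation and AC90 JAK-inhibitor controls.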

Experiment [6] addresses Mitogen-activated protein kinase 10 (Mus musculus) (UniProt Q61831). Kind of experiment: JNK3 AlphaScreen Assay (AID 530; active = well fitted curve in either direction with a large enough effect, not every such curve was filed as active;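 note: kinase came from lysate of stimulated human HepG2 cells; signal reports phosphorylation of biotinylated GST-cJun 1-79 at Ser73 with 10 µM ATP; % is set by controls: 0 for no effect and ±100 for the full control effect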). Summed up: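 Kinase buffer: 20 mM Tris-HCl pH 7.6, 10 mM MgCl2, 1 mM DTT, 0.1 mM Na3VO4, 0.01% Tween-20; ATP 10 uM. Substrate biotin-GST-cJun(1-79), enzyme from activated HepG2 lysates. Detection by Ser73 phospho-antibody AlphaScreen.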
A general note: In Alpha technology, singlet oxygen from a donor bead excites a nearby acceptor bead.

The target of experiment [7] is 3',5'-cyclic-AMP phosphodiesterase 4B (Homo sapiens) (UniProt Q07343). Kind of experiment: qHTS Assay for Inhibitors of PDE-IV (AID 607; active = well fitted activation curve with a large enough effect in the main read-out, with a control signal flat, not every such curve was filed as active; note: % of control where 0% means no effect). Summed up: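 Cell-based read-out of cAMP via a modified cyclic nucleotide-gated channel and membrane potential dye (535/590 nm) in HEK293 cells expressing PDE4 endogenously. Compounds tested up to 22.9 uM final; 100 uM RO 20-1724 reference.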
In general terms: In qHTS, concentration-response curves come from the screen itself.

For experiment [8], the target named is Cytochrome P450 3A4 (Homo sapiens) (UniProt P08684). As to the kind of experiment: qHTS Assay for Activators of Cytochrome P450 3A4 (AID 885). Note: nearly all actives have a fitted effect of over 65% in size. Summed up:
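Luminescent readout of luciferin formed from 25 uM Luciferin-PPXE (KM level) by 20 nM CYP3A4 in 200 mM KPO4, with 60 min NADPH-driven reaction at room temperature after 10 min compound exposure. Ketoconazole (57 uM) defined 100% inhibition.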

A short description of experiment [9]: Primary qHTS for small molecule stabilizers of the endoplasmic reticulum resident proteome: Secreted ER Calcium Modulated Protein (SERCaMP) assay (AID 1508630). Note: % is set by controls: 0 for no effect and ±100 for the full control effect. A digest of the protocol: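 The SH-SY5Y reporter protocol was run at 3 concentrations up to 38.3 uM (primary) or 11 concentrations (follow-up): 16 h compound, 100 nM thapsigargin for 4 h, then extracellular luciferase luminescence.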

Experiment [10] deals with Glucocorticoid receptor (Homo sapiens) (UniProt P04150). As to the kind of experiment: GR-GFP Redistribution (AID 450;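 active = compounds whose dose series gives a full or clear partial fitted curve of increased nuclear translocation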; note: potency is the fitted concentration of half-maximal effect). Conditions: U2OS GR-GFP nuclear translocation, laser cytometry, 2 h.
Experiment [11] has the same target. As to the kind of experiment: GR-EFC Redistribution (AID 451; calls by dose curve; note: potency is the fitted concentration of half-maximal effect). Conditions: CHO-K1 GR-EFC translocation, beta-gal luminescence, 2 h. A digest of the protocol: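 Translocation of GR-ED fusion to nuclear EA restores b-gal, read by luminescence after 1 h room-temperature detection. Engineered CHO-K1 biosensor cells, 1,000/well, exposed 2 h at 37 C to titrations up to 46 uM final.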

Experiment [12] in a line: qHTS Assay for Lipid Storage Modulators (AID 1519; calls by dose curve). The note with it: Drosophila S3 cells, BODIPY lipid droplet/cell ratio, laser cytometry, cells loaded with oleic acid; for activity change, negative = inhibition: at 57.5 µM (top of the series). A digest of the protocol: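 Cells seeded at 5,000 per well were treated with compounds over a concentration series and loaded with oleic acid (400 uM, as added). Lipid droplet fluorescence (488 nm excitation, 500-530 nm channel) was read by laser-scanning cytometry and normalized to 20 uM Triacsin C.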

The target of experiment [13] is Ubiquitin carboxyl-terminal hydrolase 1 (Homo sapiens) (UniProt O94782). As to the kind of experiment: Inhibitors of USP1/UAF1: Pilot qHTS (AID 504865).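 Note: rhodamine fluorescence freed from ubiquitin-rhodamine substrate followed over time; top concentration of the series differs between compounds; % is set by controls: 0 for no effect and ±100 for the full control effect; nearly all actives have a fitted effect of over 35% in size.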 A digest of the protocol: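 In 50mM HEPES pH 7.8 containing 0.5mM EDTA, 1mM TCEP, 0.1 mg/ml BSA and 0.01% Tween-20, 1nM USP1/UAF1 is exposed to compound for 15 min, then Ub-Rho (150nM final) is added and fluorescence is read over time.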

The nature of experiment [14]: Confirmation and Secondary Assay for Modulators of Hemoglobin Beta Chain Splicing at IVS2 654 locus (AID 910).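 Note: HeLa cells stably carrying EGFP split by mutant beta-globin IVS2-654 intron; per-well total GFP intensity by laser scanning cytometry after 2-day treatment; % of control where 0% means no effect.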 A digest of the protocol:
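Readout: per-well total peak green fluorescence (488 nm ex, 500–520 nm em) from objects 5–250 µm, reflecting correct splicing of an EGFP-654 reporter. Compounds were applied for 2 days at 37 °C to overnight-plated HeLa EGFP-654 cells; controls were DMSO and 500 nM IVS2-654 PNA.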

The nature of experiment [15]: Confirmation and Secondary Assay for Modulators of Hemoglobin Beta Chain Splicing at IVS2 705 locus (AID 930).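 Note: HeLa cells stably expressing the EGFP-705 splicing reporter; % of control where 0% means no effect.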 Summed up: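 Restored EGFP fluorescence after 2-day compound exposure reports splicing correction in IVS2-705 EGFP reporter HeLa cells; positive control was 500 nM splice-blocking PNA oligo. Signal measured as well total peak GFP intensity (488 nm excitation).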

A short description of experiment [16]: Primary qHTS for inhibitors of nuclear receptor binding SET domain protein 2 (NSD2) in an isogenic RCH-ACV NSD2 p.E1099K mutant (9B) (AID 1645876). Note: nearly all actives have a fitted effect of over 70% in size.
Experiment [17] can be described thus: Primary qHTS for inhibitors of nuclear receptor binding SET domain protein 2 (NSD2) in an RCH-ACV wild type WT cells (2C) (AID 1645877). Note: nearly all actives have a fitted effect of over 70% in size.
For experiment [18], the target named is Dual specificity protein kinase CLK4 (Homo sapiens) (UniProt Q9HAZ1). As to the kind of experiment: qHTS Assay for Inhibitors of CDC-like Kinase 4 (ADP-FP Assay) (AID 1795).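 Note: recombinant human CLK4 phosphorylating RS repeat peptide at 1 µM ATP; % is set by controls: 0 for no effect and ±100 for the full control effect; nearly all actives have a fitted effect of over 60% in size.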 A digest of the protocol: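 Clk4 6.25 nM; RS peptide 100 uM; ATP 1 uM; 25 mM Tris pH 7.5, 10 mM MgCl2; 1 h reaction. ADP detected via antibody/orange tracer FP displacement; TG003 positive control.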

The target of experiment [19] is Cytochrome P450 2C9 (Homo sapiens) (UniProt P11712). As to the kind of experiment: qHTS Assay for Inhibitors and Substrates of Cytochrome P450 2C9 (AID 883). Note: % is set by controls: 0 for no effect and ±100 for the full control effect; nearly all actives have a fitted effect of over 60% in size. Summed up: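 Turnover of Luciferin-H (100uM, KM) by 10nM human CYP2C9 was measured over 60 min at 37C with NADPH regeneration; inhibitors and some substrates reduce luminescence. Data normalized to sulphaphenazole 57uM.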

Experiment [20] addresses Cytochrome P450 3A4 (Homo sapiens) (UniProt P08684). As to the kind of experiment: qHTS Assay for Inhibitors and Substrates of Cytochrome P450 3A4 (AID 884). Note: potency is the fitted concentration of half-maximal effect; nearly all actives have a fitted effect of over 50% in size. A digest of the protocol:
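Luminescent readout of luciferin produced by CYP3A4 (20 nM) dealkylation of Luciferin-PPXE, 25 uM (its KM). NADPH-driven reaction ran 60 min at RT after 10 min compound preincubation; data scaled to 57 uM ketoconazole as 100% inhibition.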

The mark [21] stands for this setting: measured here: cell count channel max response.
[22] abbreviates: measured here: lipid channel max response.

Cytochrome P450 1A2 (Homo sapiens), sequence (P05177 whole entry, looked up): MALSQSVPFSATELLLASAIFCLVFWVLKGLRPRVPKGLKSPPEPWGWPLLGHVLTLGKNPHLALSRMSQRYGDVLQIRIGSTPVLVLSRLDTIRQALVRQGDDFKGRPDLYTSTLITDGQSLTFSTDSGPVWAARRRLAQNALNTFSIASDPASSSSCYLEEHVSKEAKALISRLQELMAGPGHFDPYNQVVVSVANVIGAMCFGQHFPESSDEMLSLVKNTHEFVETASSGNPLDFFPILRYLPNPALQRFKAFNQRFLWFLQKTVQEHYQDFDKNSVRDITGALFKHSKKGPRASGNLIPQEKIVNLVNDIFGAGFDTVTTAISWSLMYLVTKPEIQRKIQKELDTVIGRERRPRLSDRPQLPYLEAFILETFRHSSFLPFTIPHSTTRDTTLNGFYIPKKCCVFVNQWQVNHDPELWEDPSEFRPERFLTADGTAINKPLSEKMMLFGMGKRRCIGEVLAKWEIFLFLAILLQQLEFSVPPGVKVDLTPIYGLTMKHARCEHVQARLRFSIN
Ubiquitin carboxyl-terminal hydrolase 1 (Homo sapiens), sequence (O94782 whole entry, looked up): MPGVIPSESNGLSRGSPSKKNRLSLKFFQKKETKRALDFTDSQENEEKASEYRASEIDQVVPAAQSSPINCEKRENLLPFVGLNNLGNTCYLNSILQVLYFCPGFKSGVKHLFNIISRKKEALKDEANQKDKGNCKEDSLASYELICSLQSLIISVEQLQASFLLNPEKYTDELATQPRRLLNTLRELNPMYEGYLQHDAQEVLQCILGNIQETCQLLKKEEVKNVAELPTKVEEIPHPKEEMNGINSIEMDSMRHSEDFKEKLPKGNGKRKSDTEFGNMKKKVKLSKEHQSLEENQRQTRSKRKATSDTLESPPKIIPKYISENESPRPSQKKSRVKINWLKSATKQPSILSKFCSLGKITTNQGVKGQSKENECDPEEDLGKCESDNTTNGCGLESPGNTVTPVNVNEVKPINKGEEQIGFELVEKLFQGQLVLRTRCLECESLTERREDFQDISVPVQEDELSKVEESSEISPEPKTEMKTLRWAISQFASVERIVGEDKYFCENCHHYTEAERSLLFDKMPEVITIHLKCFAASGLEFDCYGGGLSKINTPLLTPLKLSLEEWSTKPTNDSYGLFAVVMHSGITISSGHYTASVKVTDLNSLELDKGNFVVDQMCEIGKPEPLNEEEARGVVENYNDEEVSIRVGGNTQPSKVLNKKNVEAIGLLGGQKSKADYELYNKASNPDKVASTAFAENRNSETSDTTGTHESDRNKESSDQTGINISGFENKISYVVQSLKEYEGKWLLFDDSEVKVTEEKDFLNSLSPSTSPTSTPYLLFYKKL
Lysosomal acid glucosylceramidase (Homo sapiens), sequence (P04062 whole entry, looked up): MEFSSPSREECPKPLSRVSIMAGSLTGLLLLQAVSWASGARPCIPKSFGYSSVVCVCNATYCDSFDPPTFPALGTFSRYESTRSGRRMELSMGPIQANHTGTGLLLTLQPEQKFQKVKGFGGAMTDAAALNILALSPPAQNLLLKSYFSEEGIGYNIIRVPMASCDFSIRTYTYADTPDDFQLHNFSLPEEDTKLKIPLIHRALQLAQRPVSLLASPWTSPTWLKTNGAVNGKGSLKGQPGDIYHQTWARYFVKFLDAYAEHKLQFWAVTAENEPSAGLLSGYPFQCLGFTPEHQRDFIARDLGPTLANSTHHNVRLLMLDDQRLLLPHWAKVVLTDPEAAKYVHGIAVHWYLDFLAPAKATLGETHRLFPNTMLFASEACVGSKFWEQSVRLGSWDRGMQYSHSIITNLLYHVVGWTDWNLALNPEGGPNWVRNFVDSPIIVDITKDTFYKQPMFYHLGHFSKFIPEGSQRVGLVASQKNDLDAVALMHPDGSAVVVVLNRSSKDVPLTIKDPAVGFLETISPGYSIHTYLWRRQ
Glucocorticoid receptor (Homo sapiens), sequence (P04150 whole entry, looked up, the tested form may be a part): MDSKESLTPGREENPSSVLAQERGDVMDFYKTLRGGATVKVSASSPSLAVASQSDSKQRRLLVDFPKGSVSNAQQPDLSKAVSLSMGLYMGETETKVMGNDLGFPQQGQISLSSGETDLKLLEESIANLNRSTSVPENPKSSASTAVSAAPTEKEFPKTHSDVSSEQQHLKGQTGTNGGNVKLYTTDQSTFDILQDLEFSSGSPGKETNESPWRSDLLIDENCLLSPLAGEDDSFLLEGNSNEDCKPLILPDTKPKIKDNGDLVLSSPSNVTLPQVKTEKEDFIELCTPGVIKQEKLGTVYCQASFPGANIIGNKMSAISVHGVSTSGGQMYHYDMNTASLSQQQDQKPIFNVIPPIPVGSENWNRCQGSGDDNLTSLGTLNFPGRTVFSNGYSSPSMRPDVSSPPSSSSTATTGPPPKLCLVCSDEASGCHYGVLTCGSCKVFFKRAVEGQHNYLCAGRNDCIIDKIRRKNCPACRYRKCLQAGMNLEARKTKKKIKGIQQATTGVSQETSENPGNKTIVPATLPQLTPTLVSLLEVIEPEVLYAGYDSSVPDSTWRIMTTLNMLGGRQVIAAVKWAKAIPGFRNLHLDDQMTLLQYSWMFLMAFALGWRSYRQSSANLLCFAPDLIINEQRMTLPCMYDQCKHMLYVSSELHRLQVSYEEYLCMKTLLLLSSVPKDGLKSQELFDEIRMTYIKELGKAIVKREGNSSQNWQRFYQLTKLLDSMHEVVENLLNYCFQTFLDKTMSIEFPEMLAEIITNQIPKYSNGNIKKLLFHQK
Cytochrome P450 3A4 (Homo sapiens), sequence (P08684 whole entry, looked up): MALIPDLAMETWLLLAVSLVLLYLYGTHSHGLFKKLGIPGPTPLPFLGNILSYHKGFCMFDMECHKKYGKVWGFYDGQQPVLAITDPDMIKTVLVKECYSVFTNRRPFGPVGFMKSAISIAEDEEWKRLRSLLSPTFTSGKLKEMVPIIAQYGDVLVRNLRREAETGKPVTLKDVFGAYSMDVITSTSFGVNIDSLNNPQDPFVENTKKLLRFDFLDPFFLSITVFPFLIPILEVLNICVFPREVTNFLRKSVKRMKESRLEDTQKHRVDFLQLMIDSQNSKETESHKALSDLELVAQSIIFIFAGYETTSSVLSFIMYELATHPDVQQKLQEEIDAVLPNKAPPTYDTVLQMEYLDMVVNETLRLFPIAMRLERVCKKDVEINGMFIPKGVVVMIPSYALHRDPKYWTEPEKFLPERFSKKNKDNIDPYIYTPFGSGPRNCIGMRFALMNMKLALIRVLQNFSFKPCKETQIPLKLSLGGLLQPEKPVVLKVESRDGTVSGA
3',5'-cyclic-AMP phosphodiesterase 4B (Homo sapiens), sequence (Q07343 whole entry, looked up): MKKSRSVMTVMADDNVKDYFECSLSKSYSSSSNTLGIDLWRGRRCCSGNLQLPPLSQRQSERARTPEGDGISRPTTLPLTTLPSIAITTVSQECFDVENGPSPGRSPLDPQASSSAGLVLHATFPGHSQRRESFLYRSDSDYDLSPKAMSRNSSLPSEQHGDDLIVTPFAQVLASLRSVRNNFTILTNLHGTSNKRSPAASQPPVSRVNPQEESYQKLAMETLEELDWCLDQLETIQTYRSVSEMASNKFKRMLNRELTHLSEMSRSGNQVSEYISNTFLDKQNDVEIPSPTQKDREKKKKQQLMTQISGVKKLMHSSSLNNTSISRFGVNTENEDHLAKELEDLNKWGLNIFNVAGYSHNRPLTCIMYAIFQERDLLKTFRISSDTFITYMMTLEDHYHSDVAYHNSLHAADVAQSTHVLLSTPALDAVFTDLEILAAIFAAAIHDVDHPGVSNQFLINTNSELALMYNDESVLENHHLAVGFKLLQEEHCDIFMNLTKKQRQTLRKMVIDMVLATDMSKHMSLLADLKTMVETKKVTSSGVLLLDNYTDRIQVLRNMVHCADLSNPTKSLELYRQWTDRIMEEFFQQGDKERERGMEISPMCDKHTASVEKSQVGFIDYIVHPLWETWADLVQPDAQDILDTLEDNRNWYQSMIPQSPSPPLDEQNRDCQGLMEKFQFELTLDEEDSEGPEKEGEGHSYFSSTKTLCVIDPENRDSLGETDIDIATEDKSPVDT
Dual specificity protein kinase CLK4 (Homo sapiens), sequence (Q9HAZ1 whole entry, looked up): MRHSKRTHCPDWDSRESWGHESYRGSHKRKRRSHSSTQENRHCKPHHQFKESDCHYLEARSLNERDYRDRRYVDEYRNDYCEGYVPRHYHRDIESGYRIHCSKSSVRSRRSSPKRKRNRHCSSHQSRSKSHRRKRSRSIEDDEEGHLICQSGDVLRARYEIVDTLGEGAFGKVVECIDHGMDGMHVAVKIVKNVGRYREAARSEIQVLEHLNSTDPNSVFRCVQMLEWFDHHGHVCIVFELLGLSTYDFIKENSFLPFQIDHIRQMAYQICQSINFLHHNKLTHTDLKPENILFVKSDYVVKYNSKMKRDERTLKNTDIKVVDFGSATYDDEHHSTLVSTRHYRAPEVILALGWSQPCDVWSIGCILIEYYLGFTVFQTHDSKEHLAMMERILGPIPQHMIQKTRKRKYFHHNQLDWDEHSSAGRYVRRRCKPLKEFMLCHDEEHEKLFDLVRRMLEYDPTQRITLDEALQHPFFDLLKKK
Cytochrome P450 2C9 (Homo sapiens), sequence (P11712 whole entry, looked up): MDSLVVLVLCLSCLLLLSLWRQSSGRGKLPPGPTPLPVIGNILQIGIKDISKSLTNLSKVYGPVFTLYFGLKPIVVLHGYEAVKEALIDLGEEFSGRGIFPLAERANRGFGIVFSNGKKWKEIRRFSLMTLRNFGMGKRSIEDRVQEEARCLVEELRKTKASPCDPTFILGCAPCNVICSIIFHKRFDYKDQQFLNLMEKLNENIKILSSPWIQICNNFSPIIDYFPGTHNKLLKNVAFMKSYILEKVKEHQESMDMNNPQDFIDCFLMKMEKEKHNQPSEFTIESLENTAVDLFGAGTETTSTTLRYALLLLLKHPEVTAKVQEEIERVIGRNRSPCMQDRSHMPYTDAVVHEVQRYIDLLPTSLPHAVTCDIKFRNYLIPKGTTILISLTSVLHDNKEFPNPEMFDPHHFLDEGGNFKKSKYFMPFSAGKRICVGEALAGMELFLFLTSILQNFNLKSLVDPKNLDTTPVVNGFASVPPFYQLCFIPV

As to `COCC(=O)N1CCC[C@@]2(CCN(Cc3ccccc3)C2)C1`, the Potency in [1] is > 11.4 µM (inactive). Further, the activity change, negative = inhibition is -0.884% (inactive) in [2] and 19.9% (inactive) in experiment [4]. Further, the Potency result in experiment [3], in experiment [7], in [8] and in [9] was “inactive” in each case. Further, the activity, negative = inhibition in experiment [5] is 7.86% (inactive). Moreover, in experiment [6], the result was inactive.

With `CN(C)c1ncc2ncc(=O)n(C[C@H]3CCCO3)c2n1`, the activity change, negative = inhibition in experiment [2] is -16.4% (inactive); in experiment [4], -6.33% (inactive); in experiment [12], 5.33% (inactive). In [5], the activity, negative = inhibition is -10.5% (inactive). Moreover, the Potency was > 9.22 µM (inactive) in experiment [10] and > 46 µM (inactive) in [11]. In addition, in experiment [6], the compound was called inactive. The Potency result in experiment [7], in [13] and in [9] was “inactive” in each case. The max response was -7.9% in experiment [12] (setting [21]) and -4.59% in experiment [12] (setting [22]).

Turning to `CN(C)Cc1ccccc1-c1nc(N2CCOCC2)c2ccccc2n1`, the activity change, negative = inhibition in experiment [2] is 25.9% (inactive); in experiment [4], -1.63% (inactive); in [12] it was 5.13% (inactive). The Potency in [3] is 20 µM (active); in experiment [10], > 46 µM (inactive); in experiment [11], > 46 µM (inactive). Further, the activity, negative = inhibition in experiment [5] is 27.7% (inactive). Further, the call in experiment [6], in experiment [14] and in [15] was inactive. The Potency entry in experiment [8], in experiment [13] and in [9] was “inactive” each time. The max response came out at 11.7% in experiment [12] (setting [21]) and 18.4% in experiment [12] (setting [22]).

Consider `COC1=C(OC)C(=O)C(C/C=C(\C)CC/C=C(\C)CC/C=C(\C)CC/C=C(/C)CC/C=C(\C)CC/C=C(\C)CC/C=C(\C)CC/C=C(\C)CC/C=C(\C)CCC=C(C)C)=C(C)C1=O`, for which the outcome in experiment [14] and in experiment [15] was inactive. Besides, the activity change, negative = inhibition in experiment [12] was 8.3% (inactive). Besides, the max response turned out to be 17.1% in [12] (setting [21]) and 27.6% in experiment [12] (setting [22]). Moreover, the Potency result in [13], in experiment [16] and in experiment [17] was “inactive” throughout.

With `COc1ccc(-n2c(=O)cnc3cnc(N4CCN(C)CC4)nc32)cc1`, the results for the Potency in experiment [1], in [10] and in experiment [11] were > 11.4 µM (inactive), > 9.22 µM (inactive) and > 46 µM (inactive), respectively. The values for the activity change, negative = inhibition in experiment [2] and in [4] were -6.82% (inactive) and -9.46% (inactive), respectively. In experiment [5], the activity, negative = inhibition was 2.91% (inactive). The result in experiment [6] was inactive. The Potency result in experiment [7], in experiment [18], in experiment [13] and in experiment [9] was “inactive” throughout.

As for `COCCNc1cc(-c2ccccc2CN(C)C)ncn1`, the figures for the Potency in [1], in experiment [10] and in [11] were > 11.4 µM (inactive), > 46 µM (inactive) and > 46 µM (inactive), respectively. For the same compound, the activity change, negative = inhibition in experiment [2] is 1.28% (inactive); in experiment [4] it was -0.403% (inactive); in [19], 49.4% [at 2.29 µM] (inactive). For the same compound, the Potency entry in experiment [3], in experiment [7], in experiment [13] and in experiment [9] was “inactive” each time. Further, the activity, negative = inhibition in [5] was 13.5% (inactive). Besides, the compound was classed as inactive in experiment [6], in experiment [14] and in experiment [15].

As to `COc1ccccc1-c1nccc(-n2ccnc2)n1`, the Potency in experiment [1] was > 11.4 µM (inactive); in experiment [3], 0.158 µM (active); in experiment [10] it was > 46 µM (inactive); in experiment [11], > 46 µM (inactive); in experiment [20], 1.58 µM (active). Also, the activity change, negative = inhibition in experiment [2] was 10.1% (inactive); in experiment [4], -2.21% (inactive). Further, the activity, negative = inhibition in experiment [5] was 11.9% (inactive). Moreover, the call in experiment [6], in experiment [14] and in experiment [15] was inactive. In addition, the Potency entry in [8], in experiment [13] and in [9] was “inactive” throughout.
